Results: PubChem BioAssay (NCI)
This is part of a sample that, as a whole, favours compounds with a hit. Of some 79,000 tested, about 15% had one in any assay. Values without a mark were called inactive. Active and inactive are the calls of the source. Rule as the data show it: active = growth inhibition above about 70%; inactive = the rest.

Key:
[1] = NCI Yeast Anticancer Drug Screen. Data for the rad50 strain (AID 155);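 also: 0% = growth of vehicle-only cultures of the same strain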; details: S. cerevisiae rad50 strain growth inhibition, active compounds read high
Method in brief: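 Readout: growth inhibition relative to vehicle-treated cultures. Compound exposure was carried out in a genetically defined yeast strain deficient in DNA damage repair.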

[2] = NCI Yeast Anticancer Drug Screen. Data for the mec2-1 strain (AID 157); details: S. cerevisiae mec2-1 strain, active compounds read high
Method in brief: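 Compounds were applied to mec2-1 yeast cells. Their growth was then compared with that of vehicle-treated cultures to give growth inhibition.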

[3] = NCI Yeast Anticancer Drug Screen. Data for the sgs1 mgt1 strain (AID 161);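 also: 0% = growth of cultures given vehicle only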; details: S. cerevisiae sgs1 mgt1 strain, active compounds read high
Method in brief: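 Percent growth inhibition was derived by comparing compound-exposed mutant yeast with vehicle-exposed cultures. The strain carries alterations in DNA damage repair.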

[4] = NCI Yeast Anticancer Drug Screen. Data for the cln2 rad14 strain (AID 165);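 also: 0% = growth equal to vehicle treated cultures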; details: S. cerevisiae cln2 rad14 strain, active compounds read high
Method in brief: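 Strain: cln2 rad14 yeast, altered in cell cycle control and DNA damage repair. Read-out: growth inhibition vs vehicle.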

[5] = NCI Yeast Anticancer Drug Screen. Data for the bub3 strain (AID 167); details: S. cerevisiae bub3 mutant strain, active compounds read high
Method in brief: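 Readout: yeast growth inhibition, expressed relative to vehicle-only wells. The test organism is a mutant strain from a panel with lesions in DNA repair or checkpoint genes.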

[6] = NCI Yeast Anticancer Drug Screen. Data for the mlh1 rad18 strain (AID 175); details: S. cerevisiae mlh1 rad18 strain growth inhibition, active compounds read high
Method in brief: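 A repair-deficient yeast strain is exposed to test compound, and growth is scored relative to vehicle-treated controls.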

[7] = at 5.0 µM (retest, dose inferred, filed as 0.5)
[8] = at 50.0 µM (retest, dose inferred, filed as 5.0)

| Structure (SMILES) | growth inhibition [1, 7] | growth inhibition [1, 8] | growth inhibition ([1]; at 50.0 µM) | growth inhibition [2, 7] | growth inhibition [2, 8] | growth inhibition ([2]; at 50.0 µM) | growth inhibition [3, 7] | growth inhibition [3, 8] | growth inhibition ([3]; at 50.0 µM) | growth inhibition [4, 7] | growth inhibition [4, 8] | growth inhibition ([4]; at 50.0 µM) | growth inhibition [5, 7] | growth inhibition [5, 8] | growth inhibition ([5]; at 50.0 µM) | growth inhibition [6, 7] | growth inhibition [6, 8] | growth inhibition ([6]; at 50.0 µM) |
| --- | --- | --- | --- | --- | --- | --- | --- | --- | --- | --- | --- | --- | --- | --- | --- | --- | --- | --- |
| CCOc1ccc(CCNC)c2c1ccc1ccc(OC)c(O)c12 | -1% | 97% (active) | 97.3% (active) | -5% | 98% (active) | 99% (active) | -3% | 98% (active) | 98.1% (active) | 5% | 98% (active) | 92.2% (active) | -4% | 98% (active) | 97.8% (active) | 6% | 96% (active) | 98% (active) |
| CCC[CH2][Sn-]([CH2]CCC)([CH2]CCC)[O]c1cc(Cl)c(Cl)cc1Cl | 99% (active) | 96% (active) | 90% (active) | 100% (active) | 100% (active) | 93.2% (active) | 100% (active) | 100% (active) | 93.2% (active) | – | – | – | 100% (active) | 100% (active) | 91.8% (active) | 99% (active) | 94% (active) | 90.2% (active) |
| N#Cc1cc([N+](=O)[O-])c(Cl)c([N+](=O)[O-])c1Cl | 50% | 98% (active) | 92.6% (active) | 61% | 99% (active) | 93.2% (active) | 100% (active) | 98% (active) | – | 70% (active) | 97% (active) | – | 99% (active) | 96% (active) | – | 41% | 99% (active) | 92.1% (active) |
| CC(C)c1ccc(C(C)C)c(C(=O)CN2CCOCC2)c1 | 4% | 13% | 41.1% | 8% | 34% | 34.8% | 3% | 19% | 42.6% | -1% | 2% | -3.3% | 3% | 17% | 97.8% (active) | 5% | 20% | 35.4% |
| NC(=O)Nc1ccc([As](Sc2ccccc2C(=O)O)Sc2ccccc2C(=O)O)cc1 | -1% | 14% | 15.9% | – | – | – | -3% | 10% | 17.3% | -8% | 24% | 28.9% | -8% | 26% | -7.1% | -4% | 8% | 20.1% |
| CC/C(=C\c1ccccc1)[N+](=O)[O-] | 64% | 99% (active) | – | 11% | 100% (active) | – | 25% | 100% (active) | – | 14% | 99% (active) | – | 28% | 100% (active) | – | -13% | 98% (active) | – |
| COc1cc(/C=C/[N+](=O)[O-])c(OC)cc1Br | 44% | 58% | 59.9% | – | – | – | 15% | 87% (active) | 87% (active) | 37% | 25% | 73% (active) | 24% | 75% (active) | 88.2% (active) | 38% | 40% | 89.2% (active) |
| C[C](=O)[Hg][O]c1ccc(N=Cc2ccccc2O)cc1 | 99% (active) | 99% (active) | – | 100% (active) | 100% (active) | – | 100% (active) | 100% (active) | – | 99% (active) | 99% (active) | – | 100% (active) | 99% (active) | – | 99% (active) | 99% (active) | – |
| N#CS.[Ag] | 11% | 97% (active) | 60.8% | – | – | – | 15% | 98% (active) | 75.2% (active) | 27% | 98% (active) | 32.7% | 25% | 98% (active) | 89.5% (active) | -1% | 97% (active) | 89% (active) |
| COc1cc(/C=C/[N+](=O)[O-])cc(OC)c1OC | 34% | 99% (active) | – | 22% | 99% (active) | – | 48% | 100% (active) | – | 13% | 99% (active) | – | 19% | 100% (active) | – | -8% | 99% (active) | – |
| O=C(CCCc1ccccc1)[O][Hg][c]1ccccc1 | 99% (active) | 99% (active) | 99.7% (active) | – | – | – | 98% (active) | 99% (active) | 99.6% (active) | 99% (active) | 99% (active) | 99.2% (active) | 99% (active) | 99% (active) | 99.2% (active) | 99% (active) | 99% (active) | 99% (active) |
| COc1ccc(P2(=S)Oc3ccc(C(c4ccccc4)(c4ccccc4)c4ccccc4)cc3O2)cc1 (centres undefined) | 36% | 96% (active) | 38.6% | 11% | 98% (active) | 64.3% | – | – | – | 24% | 98% (active) | 63.2% | 7% | 98% (active) | 48.9% | 34% | 98% (active) | 58.1% |
| CC(C)[S-].CC(C)[S-].[Pt+2].c1ccc([PH+](c2ccccc2)c2ccccc2)cc1.c1ccc([PH+](c2ccccc2)c2ccccc2)cc1 | 4% | 96% (active) | 88.2% (active) | – | – | – | 2% | 98% (active) | 86.2% (active) | -2% | 96% (active) | 55.9% | 7% | 97% (active) | 67.3% | 4% | 97% (active) | 95.7% (active) |
| C/C=C1/C(=O)O[C@]23C=C[C@@H]4C(C(=O)OC)=CO[C@H](O[C@@H]12)[C@@H]43 | 28% | 82% (active) | 91.9% (active) | – | – | – | 63% | 98% (active) | 93.6% (active) | 32% | 64% | 89.5% (active) | 61% | 96% (active) | 92.5% (active) | 88% (active) | 98% (active) | 66% |
| NS(=O)(=O)CCl.[Hg] | 13% | 99% (active) | – | 17% | 100% (active) | – | 15% | 100% (active) | – | 3% | 98% (active) | – | 2% | 99% (active) | – | -16% | 93% (active) | – |
| CCc1c[c]([Hg][Cl])c(CC)c(CC)c1CC | 5% | 99% (active) | 99.4% (active) | 68% | 99% (active) | 99.7% (active) | – | – | – | 2% | 90% (active) | 23.7% | 7% | 99% (active) | 16.1% | 35% | 99% (active) | 98.6% (active) |
| O=P(c1ccccc1)(c1ccccc1)c1ccccc1.[Cl][Sn]([c]1ccccc1)([c]1ccccc1)[c]1ccccc1 | 99% (active) | 98% (active) | 99.6% (active) | 97% (active) | 98% (active) | 99.7% (active) | – | – | – | 99% (active) | 98% (active) | 99.1% (active) | 99% (active) | 98% (active) | 99.3% (active) | 99% (active) | 99% (active) | 99.5% (active) |
| Cc1ccc2c(C)c3ccc4ccccc4c3c[n+]2c1 | 74% (active) | 94% (active) | 71.2% (active) | 65% | 89% (active) | 83.5% (active) | – | – | – | 51% | 71% (active) | 52.6% | 69% | 88% (active) | 86.5% (active) | 52% | 88% (active) | 72.5% (active) |
| CC(C)CCC(=O)OC1CCC2(C)C(=CCC3C2CCC2(C)C(O)CCC32)C1 (centres undefined) | 16% | 23% | 42% | -2% | 5% | -1.95% | – | – | – | 0% | 5% | 19.2% | 2% | 15% | 3.95% | -2% | 43% | 72.6% (active) |
| [pH]1p2[pH]p3p1p3[pH]2.c1cc[c]([Ge]([c]2ccccc2)[c]2ccccc2)cc1.c1cc[c]([Ge]([c]2ccccc2)[c]2ccccc2)cc1.c1cc[c]([Ge]([c]2ccccc2)[c]2ccccc2)cc1 | 10% | 82% (active) | 2.35% | – | – | – | 18% | 78% (active) | 4.75% | 8% | 44% | 37.8% | 9% | 66% | -1% | 19% | 71% (active) | 18.4% |
| Cc1cc(CCN)c(C)c2c1sc1ccccc12 | 21% | 99% (active) | 99.7% (active) | – | – | – | 89% (active) | 100% (active) | 99.7% (active) | 98% (active) | 99% (active) | 89% (active) | 97% (active) | 99% (active) | 95.1% (active) | 81% (active) | 100% (active) | 99.7% (active) |
| Clc1ccccc1C#[C][Hg][C]#Cc1ccccc1Cl | 3% | 34% | 0.25% | – | – | – | 4% | 95% (active) | 19.9% | 1% | 29% | -4.95% | -3% | 92% (active) | -9.2% | 5% | 76% (active) | 19.4% |
